# Hits are enriched below; roughly 0.4% of the tested compounds scored in any of these assays.
# UCHL1 block – inhibitors of human UCHL1 deubiquitinase | 47,000 compounds, 0.2% hits | inhibition, % at 20 µM | purified UCHL1, Ub-rhodamine cleavage fluorescence | P09936
# Target sequence (P09936 whole entry, looked up): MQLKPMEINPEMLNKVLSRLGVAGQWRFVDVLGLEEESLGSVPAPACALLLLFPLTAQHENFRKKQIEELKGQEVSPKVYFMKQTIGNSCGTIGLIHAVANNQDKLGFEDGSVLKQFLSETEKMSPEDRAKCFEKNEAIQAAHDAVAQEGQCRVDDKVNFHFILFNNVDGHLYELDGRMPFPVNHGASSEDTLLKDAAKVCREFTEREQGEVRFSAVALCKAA
# USP7 block – inhibitors of human USP7 deubiquitinase; 47,000 compounds, 0.3% hits; inhibition, % at 20 µM; purified USP7, Ub-rhodamine cleavage fluorescence; Q93009
# Active calls of the source: *; x = not tested or not shown. No stated cut-off is given here; in the data, active means inhibition above about 30%; inactive means the rest.
SMILES,UCHL1 block,USP7 block
O=c1cc(-c2ccc(O)c(O)c2)oc2cc(O[C@@H]3O[C@H](CO)[C@@H](O)[C@H](O)[C@H]3O)cc(O)c12,31*,36*
COc1cccc(Nc2c(C(=O)N3CCOCC3)cnc3nc(C)ccc23)c1,0,0
CCOc1ccccc1NC(=O)Cn1c(=O)n(CCCC(=O)NCc2ccc(C)cc2)c(=O)c2sccc21,6,36*
COc1cc(O)c2c(O)c3c(cc2c1)C[C@@]1(O)CC(=O)C(C(N)=O)=C(O)[C@@]1(O)C3=O,70*,65*
C[C@@H]1OC2=C(C(=O)c3cccc(O)c3C2=O)[C@H](O)[C@@H]1O,32*,-116
Cc1cc(C)c2nc(N3CCCC(C(=O)NCc4cccc(F)c4)C3)sc2c1 (stereo not drawn),3,3
Cc1nn(-c2ccc(F)cc2)c(C)c1S(=O)(=O)N1CCN(c2ccccn2)CC1,6,36*
O=C(Nc1cccc([N+](=O)[O-])c1)Nc1ccc2snnc2c1,68*,84*
NC(=O)c1ccccc1NCc1cc(=O)n2cc(Cl)ccc2n1,-18,-20
CCc1nc2c(c(=O)c3ccccc3n2C)c(=O)n1-c1ccc(C)cc1,33*,-5
COc1ccc(/C=C2\CC/C(=C\c3ccc(OC)cc3)C2=O)cc1,1,8
O=C(Nc1ccccc1F)c1cncc(NS(=O)(=O)c2ccccc2)c1,6,4
COc1ccc(-c2ncnc3c2c(C(=O)N2CCC(N(C)C)CC2)c2ccccn23)cc1,-153,-129
CCOc1ccc2c(c1)c(=O)c(C(=O)c1ccc(C)cc1)cn2CC(=O)Nc1ccc(C)cc1,24,60*
COc1ccc(CCn2c(-c3ccc(C)cc3)nc3c(c(=O)c4ccccc4n3C)c2=O)cc1,1,2
Cc1ccc(C(=O)N2CCN(c3nc(-c4ccccc4)c4cc(Cl)ccc4n3)CC2)cc1,-4,0
CNc1cc(C2CCCN2C(=O)c2ccc3ncccc3c2)nc(C)n1 (stereo not drawn),-2,-1
Cc1cccc(-n2nnc(-c3nc(-c4ccc(Cl)cc4)no3)c2N)c1,-3,4
O=[N+]([O-])c1ccc(N2CCN(CC(O)c3ccc4c(c3)CCN4)CC2)cc1 (stereo not drawn),-1,-8
CCCCC[C@H](O)/C=C/C=C/CCCCCCCC(=O)O,0,-6
Cc1nn(-c2ccc(F)cc2)c(C)c1S(=O)(=O)N1CCC(C)CC1,5,5
O=C(NCc1ccc2c(c1)OCO2)c1cc2c(s1)CCC2,38*,9
COc1ccc(C(=O)N2CCC(n3c(=O)[nH]c4cncnc43)C2)cc1F (stereo not drawn),-1,-1
Cc1ccc(NS(=O)(=O)c2cc(C(=O)NCc3ccc(S(N)(=O)=O)cc3)ccc2C)cc1,1,-1
Cn1c2ccccc2c(=O)c2c(=O)n(-c3ccccc3)c(-c3ccc(Cl)cc3)nc21,1,5
SMILES,UCHL1 block,USP7 block
COc1cccc(N2CCN(c3ccc4nnc(CCC(=O)NCCc5c[nH]c6ccccc56)n4n3)CC2)c1,-1,0
Cc1ccccc1-c1noc(-c2ccccc2OCC(=O)NC(C)C)n1,12,-16
COc1ccc(-c2nn(-c3ccccc3)c3[nH]c(=O)c(CNc4ccc5c(c4)OCCO5)cc23)cc1OC,17,31*
CC(C)c1ccc(NC(=O)C2C3C=CC4(O3)C2C(=O)N(CCCN2CCC(Cc3ccccc3)CC2)C4C(=O)NC2CCCCC2)cc1 (stereo not drawn),3,-13
COCCN1C(=O)c2ccccc2C(C(=O)Nc2ccccn2)C12CCCCC2 (stereo not drawn),-1,1
Oc1ccc2c3c1[C@@H](O)C1OC1[C@]31Oc3cccc4c3[C@](C=C[C@@H]4O)(O2)O1 (stereo partly drawn),0,-5
O=C(NCc1ccc2c(c1)OCO2)c1ccsc1,-2,3
O=C1c2cccc(O)c2C(=O)c2c(O)cccc21,-26,-83
O=C(/C=C/C=C/C=C/C1CCCCC1)NC1=C[C@@](O)(/C=C/C=C/C=C/C(=O)NC2=C(O)CCC2=O)[C@@H]2O[C@@H]2C1=O,47*,45*
COc1cc(CN2C[C@@H]3C[C@@H](O)CN3C[C@H]2Cc2ccccc2)cc(OC)c1OC,-1,-1
COc1cc(C2=NO[C@]3(C(=O)Nc4ccccc43)[C@H]2C(=O)c2ccc(C)cc2)ccc1OCC#N,11,3
CCOc1ccc2c(c1)c(=O)c(C(=O)c1ccc(C)cc1)cn2CC(=O)Nc1ccc(OC)cc1,-2,1
COc1cccc(CC(=O)Nc2cccc(S(=O)(=O)N3CCOCC3)c2)c1,-1,-5
Cc1ccccc1NC(=O)N1CCC(CN2CCCC(C)C2)CC1 (stereo not drawn),-1,0
O=C1CCSc2ccc(S(=O)(=O)Nc3ccc(F)cc3)cc2N1,-1,x
Nc1ccc(F)c(NS(=O)(=O)c2ccccc2)c1,31*,12
O=c1[nH]c2c(cc1CNc1ccc(Cl)cc1)c(-c1cccc(F)c1)nn2-c1ccccc1,-1,14
CC(CCc1ccc(O)cc1)NC(=O)Nc1ccc(Cl)cc1 (stereo not drawn),5,4
Cc1cc(C(F)(F)F)n(-c2ccc(NC(=O)Nc3cccc(C(F)(F)F)c3)cc2)n1,6,5
Cc1ccc(NCc2cc3c(-c4cccc(F)c4)nn(-c4ccccc4)c3[nH]c2=O)cc1C,18,51*
CC(=O)NS(=O)(=O)c1ccc(NC(=O)/C=C/c2cn(-c3ccccc3)nc2-c2ccccc2)cc1,12,41*
O=C(Cn1cc(C(=O)C2CCCCC2)c2ccccc21)Nc1ccccc1C(F)(F)F,2,19
CCCCCCCCC/C=C/C(=O)CCc1c(O)c(C=O)c2c(c1O)C(=O)OC2O (stereo not drawn),86*,87*
Cc1ccc(C)c(S(=O)(=O)N2CCC3(CC2)NCCN=C3NC2CCCC2)c1,-6,0
CC1C(=O)N2CCCc3cc(S(=O)(=O)Nc4ccccc4)cc1c32 (stereo not drawn),0,0
SMILES,UCHL1 block,USP7 block
O=C(Nc1nccs1)C1c2ccccc2C(=O)N(Cc2ccccc2)C12CCCC2 (stereo not drawn),69*,23
Cc1cccc(NC(=O)C2CCC(=O)N2S(=O)(=O)c2ccccc2)c1 (stereo not drawn),0,3
O=[N+]([O-])c1ccc(C(O)CN2CCN(Cc3ccccc3)CC2)cc1 (stereo not drawn),79*,0
O=c1[nH]c2c(cc1CNCCc1ccccc1)c(-c1ccc(F)cc1)nn2-c1ccccc1,-5,8
O=C1c2c(O)c(Cl)cc3c2[C@@]2(Oc4ccc(O)c5c4[C@]3(O2)[C@@H]2O[C@@H]2C5=O)[C@@H]2O[C@H]12,84*,82*
O=C(O)C1C(C(=O)Nc2ccccc2)C2(c3ccccc3)C(=O)C1(c1ccccc1)C(c1ccccc1)=C2c1ccccc1 (stereo not drawn),7,66*
C=C(C)[C@@H]1CC[C@]2(C)[C@H](CC[C@@H]3[C@@H](C(C)(O)CCC=C(C)C)CC[C@]32C)[C@@]1(C)CCC(=O)O (stereo partly drawn),45*,85*
Cc1ccccc1-c1nnc(-c2ccc(C(=O)N(C)Cc3cccc(F)c3)cc2)o1,10,12
CCCCC/C=C/c1c(O)cc(CC=C(C)C)c(O)c1C=O,-15,-13
O=c1[nH]c(CN2CCN(S(=O)(=O)c3ccccc3Cl)CC2)nc2ccccc12,-4,-1
Cc1nn(-c2ccccc2)c2c1C1(C(=O)Nc3ccccc31)C(C#N)=C(N)O2 (stereo not drawn),4,19
Cn1c2ccccc2c(=O)c2c(=O)n(-c3cccc(Cl)c3)c(-c3cccs3)nc21,29,66*

# Screens: PubChem, Buhrlage Lab, Dana-Farber Cancer Institute and Novartis Institutes for BioMedical Research (Cambridge, Mass)
